What is called inhibition is the change of the read-out against control, counted positive when it falls.

Where “and” joins values, the source holds several entries; their conditions need not be identical. Equal values may be shown once. Calls of active or inactive are those of the source. No rule for the calls is given here.

The first assay is described as follows: ICB984 medulloblastoma cell growth inhibition, synergistic combos for chromothripsis tumors, cisplatin or BGB combos (AID 1671451).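 Also: cells exposed for 96 hours before readout; 0% = vehicle DMSO and 100% = killing by high DMSO.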 Particulars: ICB984 medulloblastoma cells, drug combinations, BGB IC40 combo, at 0.05 µM, stronger effect = higher value.
With `CC(=O)OCC(CCn1cnc2cnc(N)nc21)COC(C)=O`, the inhibition is -14.6%.

Turning to `S=c1nc[nH]c2nc[nH]c12`, the inhibition was -14.4% and -4.47% and -23%.

`COc1c(N2CCNC(C)C2)c(F)cc2c(=O)c(C(=O)O)cn(C3CC3)c12` (centres undefined): the inhibition was -11.7% and 20.2%.

In the case of `CC1COc2c(N3CCN(C)CC3)c(F)cc3c(=O)c(C(=O)O)cn1c23` (centres undefined), the inhibition is -26.1% and 10.2% and -18.3%.

`O=C1c2c(O)ccc(O)c2C(=O)c2c(NCCNCCO)ccc(NCCNCCO)c21`: the inhibition is 101%.

For `CS(=O)(=O)OCCCCOS(C)(=O)=O`, the inhibition was -7.43% and 3.18%.

On to `O=C(O)CCCc1ccccc1`, for which the inhibition amounted to 6.23%.

The same assay, now with this note: ICB984 medulloblastoma cells, drug combinations, at 0.5 µM, stronger effect = higher value.
As to `CC(=O)OCC(CCn1cnc2cnc(N)nc21)COC(C)=O`, the inhibition was -31.4% (inactive).

`S=c1nc[nH]c2nc[nH]c12`: the inhibition is -13.7% (inactive) and -13.9% (inactive) and -17.8% (inactive).

Turning to `COc1c(N2CCNC(C)C2)c(F)cc2c(=O)c(C(=O)O)cn(C3CC3)c12` (centres undefined), the inhibition is -18.4% (inactive) and -24.4% (inactive).

In the case of `CC1COc2c(N3CCN(C)CC3)c(F)cc3c(=O)c(C(=O)O)cn1c23` (centres undefined), the inhibition was -27.6% (inactive) and 4.56% (inactive) and -22.5% (inactive).

Turning to `O=C1c2c(O)ccc(O)c2C(=O)c2c(NCCNCCO)ccc(NCCNCCO)c21`, the inhibition was -30% (inactive).

With `CS(=O)(=O)OCCCCOS(C)(=O)=O`, the inhibition is -25.5% (inactive) and -7% (inactive).

For `O=C(O)CCCc1ccccc1`, the inhibition is -32.1% (inactive).

For the origin of these results see PubChem BioAssay.
